# Sampled rows, rich in hits. Any-hit rate of the full collection: about 2.6%.
# Nrf2 ARE act – Nrf2 pathway activation. AREc32 ARE-luciferase reporter (MCF7-derived line), luminescence, 24 h. Potency, µM (series often up to 46.1 µM), inactives show at the highest dose activation, hits mostly activators. 410,000 tested, 0.31% active. AID 624171; further: potency means the concentration at half of the fitted maximal effect; % of control where 0% means no effect; nearly all actives have a fitted effect of over 65% in size
#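 Luminescent ARE reporter assay in AREc32_Fluc cells: overnight plating at 37 deg C, 24 hr compound incubation, Steady-Glo added, 30 min RT before reading.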
# CCT modulator – modulators of cytosolic chaperonin (CCT/TRiC) activity | purified chaperonin ATPase assay, HTRF ADP detection, 30 min | activity change, % (test concentration not listed), hits read low | 360,000 tested, 0.3% active | AID 651819; in the data active means activity change below about -30%; further: on the % scale 0 is the no-effect control and ±100 the full control effect
#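 Enzyme 40 or 20 nM (batch-dependent) in Tris pH 7.4/KCl/MgCl2/DTT; cpd 76 uM single point; ATP 10 uM; 30 min 37 °C; Transcreener ADP HTRF detection, 30 min RT; ratio 665/615.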
# TCR act – T cell receptor activation; primary human leukocytes, anti-CD3, IL-2 HTRF, 48 h; Potency, µM (titrated, usually from 9.22 µM), for the others: at the highest dose activation of IL-2 secretion, most hits filed as activators; 330,000 tested, under 10 active; further: % of control where 0% means no effect
#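 Using a-CD3 beads without co-stimulation, primary human leukocytes were exposed to compounds for 48 hr. An HTRF IL-2 kit measured the cytokine, with europium-to-d2 energy transfer producing emission at 665nm upon 320nm excitation.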
# AT treatment – candidate therapy for ataxia-telangiectasia. 320,000 tested, 0.19% active. Potency, µM (doses to about 57.5 µM), for the others: at the highest dose activation, actives largely listed as activators. AID 485349. F2112 A-T fibroblasts, KAP-1 phosphorylation AlphaLISA; neocarzinostatin DNA damage 30 min before lysis; further: potency means the concentration at half of the fitted maximal effect; % of control where 0% means no effect; nearly all actives have a fitted effect of over 45% in size
#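 ATM-like activity read as KAP-1 phosphorylation via AlphaLISA donor/acceptor antibody pairs after lysis and 6 hr at 25C. Cells were ATM-null patient fibroblasts (F2112, hTERT), dosed 60 min, then exposed to the DSB inducer NCS for 30 min.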
# A549 tox-1 – A549 cytotoxicity, counter-screen for Nrf2 inhibitors; A549 ARE-Fluc cells, CellTiter-Fluor viability, 18-24 h; Potency, µM (titrated, usually from 46 µM), inactives show top-dose activity change, negative = cytotoxicity, usual class: inhibitors; 390,000 tested, 0.16% active; further: potency means the concentration at half of the fitted maximal effect; on the % scale 0 is the no-effect control and ±100 the full control effect
#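 A549 ARE_Fluc cells in 5% FBS OPTI-MEM were exposed to compounds in concentration-response for 18-24 h at 37 deg C. Viability was read by CellTiter-Fluor fluorescence (Ex 405/Em 525) after 30 min, before the luciferase read.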
# Nrf2 inh – Nrf2 pathway inhibition; Potency, µM (top dose mostly 46 µM), inactives show top-dose activity change, negative = inhibition, actives largely listed as inhibitors; A549 ARE-Fluc reporter, luciferase luminescence, 18-24 h; 360,000 tested, 2.1% active; further: potency means the concentration at half of the fitted maximal effect; on the % scale 0 is the no-effect control and ±100 the full control effect; nearly all actives have a fitted effect of over 60% in size
#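 Nrf2 function is reported as luminescence of an ARE-controlled luciferase in A549 cells. Compounds were tested at several concentrations, and a CellTiter-Fluor read on the same wells flagged cytotoxicity.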
# FLuc counter 3 – firefly luciferase inhibition, Nrf2 hit validation. shares compounds with Nrf2 inh. purified firefly luciferase, luminescence inhibition. Potency, µM (titrated, usually from 57.5 µM), without a hit: at the highest dose activity change, negative = inhibition, actives largely listed as inhibitors. 1,400 tested, 4% active; further: potency means the concentration at half of the fitted maximal effect; on the % scale 0 is the no-effect control and ±100 the full control effect; nearly all actives have a fitted effect of over 65% in size
# Target sequence (P08659 whole entry, looked up): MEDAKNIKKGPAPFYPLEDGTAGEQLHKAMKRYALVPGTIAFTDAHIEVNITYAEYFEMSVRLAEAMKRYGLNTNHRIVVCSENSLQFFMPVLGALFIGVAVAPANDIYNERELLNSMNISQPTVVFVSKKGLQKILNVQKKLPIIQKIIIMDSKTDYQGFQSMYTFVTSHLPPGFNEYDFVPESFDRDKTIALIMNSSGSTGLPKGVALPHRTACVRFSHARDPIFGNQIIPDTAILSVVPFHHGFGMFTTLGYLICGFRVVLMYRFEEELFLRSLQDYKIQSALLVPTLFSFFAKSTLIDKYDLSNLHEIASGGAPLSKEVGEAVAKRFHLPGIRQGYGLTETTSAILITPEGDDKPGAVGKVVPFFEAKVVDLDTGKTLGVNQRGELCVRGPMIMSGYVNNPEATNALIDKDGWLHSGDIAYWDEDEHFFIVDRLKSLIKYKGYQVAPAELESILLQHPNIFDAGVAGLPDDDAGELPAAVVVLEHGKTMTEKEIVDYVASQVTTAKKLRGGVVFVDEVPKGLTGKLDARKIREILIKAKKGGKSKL
# A549 tox-2 – counter-screen for Nrf2 inhibitors: cytotoxicity in A549 ARE cells; shares compounds with Nrf2 inh; A549 ARE-Fluc cells, cytotoxicity counterscreen; Potency, µM (titrated, usually from 46.1 µM), for the others: at the highest dose activity change, negative = cytotoxicity, most hits filed as inhibitors; 1,400 tested, 2% active; AID 720523;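 further: potency means the concentration at half of the fitted maximal effect; cells exposed to compounds for 18 to 24 hours; on the % scale 0 is the no-effect control and ±100 the full control effect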
# ARE-Fluc inh – reduces Nrf2 ARE reporter signal in A549 cells | shares compounds with Nrf2 inh | A549 ARE-firefly luciferase reporter, luminescence | 1,400 tested, 74% active | Potency, µM (top dose mostly 46.1 µM), without a hit: at the highest dose activity change, negative = inhibition, usual class: inhibitors; further: potency means the concentration at half of the fitted maximal effect; on the % scale 0 is the no-effect control and ±100 the full control effect; nearly all actives have a fitted effect of over 65% in size
# Numbers without * were called inactive; ? = inconclusive; / = no result given; [ ] = another dose, or the depositor's remark. Unless noted, the call rests on the fitted dose curve; in most records, active means well fitted curve in the direction sought with a large enough effect; inconclusive means small, poorly fitted or top-dose-only effect, or another doubt; inactive means no such curve, though single readings can be large; an effect the other way counts as inactive or inconclusive.
SMILES,Nrf2 ARE act,CCT modulator,TCR act,AT treatment,A549 tox-1,Nrf2 inh,FLuc counter 3,A549 tox-2,ARE-Fluc inh
O=C(NCc1cccnc1)c1cc(C2CCCCN2C(=O)c2cccs2)on1 (stereo not given),0%,-2,/,/,/,/,/,/,/
O=C(COc1ccc2c3c(c(=O)oc2c1)CCCC3)N1CCN(c2ccc(F)cc2)CC1,0%,1,-1%,1%,10%,0%,/,/,/
Cc1cc2c(s1)c1cnn(Cc3cc(Cl)ccc3F)c(=O)c1n2C,/,/,/,/,2%,18%,/,/,/
Cc1ccc(CN2CCCN(CC(=O)Nc3ccc(C)cc3C)S2(=O)=O)cc1,0%,/,/,/,-2%,9%,/,/,/
CC(=O)c1ccc(OCCCC(=O)Nc2ccc(Cl)c(S(=O)(=O)N3CCOCC3)c2)cc1,4%,-4,/,/,-15%,5.2µM*,-13%,-2%,7.3µM*
COc1ccc(-c2nnc(NC(=O)c3ccc(S(=O)(=O)N4CCc5ccccc5C4)cc3)o2)cc1,0%,2,-3%,0%,-10%,2.8µM*,0%,-25%,8.2µM*
CCOc1ccc(S(=O)(=O)NCc2ccncc2)cc1NC(=O)c1ccccc1F,-1%,-5,2%,8%,-12%,2.6µM*,1%,2%,?
CCc1c(C)[nH]n(-c2nc(-c3ccccc3)cs2)c1=O,4%,-4,-1%,-2%,4%,?,/,/,/
CC(C)(C)NC(=O)CSc1nc2ccc(NC(=O)CSc3nnnn3Cc3ccccc3)cc2s1,2%,-1,-2%,/,-16%,8.2µM*,-29%,-17%,7.3µM*
CN(C)S(=O)(=O)c1cccc(NC(=O)c2cccc(S(=O)(=O)N3CCc4ccccc43)c2)c1,3%,1,/,8%,-12%,4.6µM*,0%,-10%,16µM*
CCc1ccc2[nH]c(=O)c(CN(Cc3ccccc3)C(=O)Nc3ccccc3OC)cc2c1,1%,-1,1%,2%,-23%,7.3µM*,0%,-26%,?
COc1ccc(-c2nc(SCC(=O)Nc3ccc4c(c3)OCO4)c(-c3ccc(F)cc3)[nH]2)cc1OC,-2%,/,/,/,-6%,?,/,/,/
Cc1ccc2nc(CSc3nnc(NC(=O)COc4ccccc4)s3)cc(=O)n2c1,0%,/,/,/,0%,/,/,/,/
COc1ccc(Nc2nnc(SC(C(=O)Nc3cc(C)ccc3C)c3ccccc3)s2)cc1 (stereo not given),2%,4,2%,-2%,-16%,8.2µM*,0%,-6%,-25%
O=C(NC1CCCCCC1)c1c2c(nc3ccccc13)CCN(Cc1ccccc1)C2,-1%,-7,-6%[46.1 µM],1%,-15%,?,/,/,/
CCOc1ccccc1NC(=O)c1cn(C2CCCC2)c(=O)c2c1c1ccccc1n2C,-1%,/,/,/,-1%,17%,/,/,/
Cc1ccc(S(=O)(=O)NCc2ccncc2)c(C)c1C,0%[9.22 µM],0,4%,14%,-6%,1.5µM*,0%,-7%,6.5µM*

# Bioassay records: PubChem BioAssay, National Center for Advancing Translational Sciences (NCATS)
